The full data set covers some 8,800 targets. This sample favours those with a hit. About 0.5% of all pairs of compound and target were hits. Values without a mark were called inactive.
Legend:
Test in all cases: log2 fold change, soluble protein after heating vs DMSO (PISA); higher = thermal stabilisation; K562 lysate, 10 uM; active = over 0.2 and 3.5 SD of the protein, either way, in both replicates (recomputed)
erlotinib = compound: C#Cc1cccc(Nc2ncnc3cc(OCCOC)c(OCCOC)cc23)c1 [erlotinib]
Outline: (§1)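 K562 pellets were dounce-homogenised in PBS pH 7.4 with 1 mM MgCl2, and the crude extract at 1 mg/mL protein was treated with 10 μM compound for 30 min. Aliquots were heated for 3 min across 48°C-58°C, pooled, and brought to 0.5% NP-40 at 4°C; soluble protein was the supernatant after 21,000xg for 90 min. Soluble protein was quantified by TMTpro 16plex LC-MS/MS with channel sums equalised, and reported as log2 fold change in thermal stability against DMSO controls, with values from duplicates.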

[1] = compound: C/C(=N\NC(=O)C1=CC(=CC=C1)S(=O)(=O)N2CCOCC2)/C3=C(C=CC(=C3)Cl)O
Outline: as §1

[2] = compound: C1=CC(=CC=C1C2=NC3=C(N2)C=C(C=C3)C(=O)N)OC4=CC=C(C=C4)Cl
Outline: as §1

[3] = compound: C1=CC2=C(C=CC(=C2)/C=C\3/C(=O)NC(=NCC4=CC=CS4)S3)N=C1
Outline: as §1

[4] = compound: C1=CC2=NC=CN=C2C=C1/C=C/3\C(=O)NC(=O)S3
Outline: as §1

[5] = compound: C1=CC=C(C=C1)C2=NC(=C(N2)C3=CC=NC=C3)C4=CC(=C(C=C4)Cl)O
Outline: as §1

[6] = compound: C1=CC=C2C(=C1)C3=NNC4=CC=CC(=C43)C2=O
Outline: as §1

[7] = compound: C1CCN(C1)C(=O)NC2=CC=CC(=C2)NC3=NC=C(C(=N3)NCCC4=CN=CN4)Br
Outline: as §1

[8] = compound: C1CN(CCC1(CC2=CC=C(C=C2)Cl)N)C3=NC=NC4=C3C=CN4
Outline: as §1

IRAK-1-4 Inhibitor I = compound: C1COCCN1CCN2C3=CC=CC=C3N=C2NC(=O)C4=CC(=CC=C4)[N+](=O)[O-] [IRAK-1-4 Inhibitor I]
Outline: as §1

ibrutinib = compound: C=CC(=O)N1CCC[C@@H](n2nc(-c3ccc(Oc4ccccc4)cc3)c3c(N)ncnc32)C1 [ibrutinib]
Outline: as §1

[9] = compound: CC(=O)c1cnc2ccc(-c3cc(Cl)c(O)c(Cl)c3)nc2c1N[C@H]1CC[C@H](CN(C)C)CC1
Outline: as §1

ralimetinib = compound: CC(C)(C)Cn1c(N)nc2ccc(-c3[nH]c(C(C)(C)C)nc3-c3ccc(F)cc3)nc21 [ralimetinib]
Outline: as §1

[10] = compound: CC(C)(O)CC(=O)NCCn1ccc2ncnc(Nc3ccc(Oc4cccc(C(F)(F)F)c4)c(Cl)c3)c21
Outline: as §1

[11] = compound: CC(C)C1=C2N=C(C=C(N2N=C1)NCC3=CC=CC=C3)NCCCCCCN
Outline: as §1

[12] = compound: CC1=C(C(CC(=O)N1)C2=CC=C(C=C2)C(F)(F)F)C(=O)NC3=C(C=C4C(=C3)C=NN4)F
Outline: as §1

[13] = compound: CC1=C(C2=C(C=C1)C(=O)C3=CC=CC=C3N2CCCN)C
Outline: as §1

[14] = compound: CC1=C(C=C(C=C1)NC(=O)C2=CC(=CC=C2)C(C)(C)C#N)NC3=CC4=C(C=C3)N=CN(C4=O)C
Outline: as §1

[15] = compound: CC1=C(C=C(C=C1)NC(=O)C2=CC(=CC=C2)N(C)C)NC(=O)C3=CC=C(C=C3)O
Outline: as §1

[16] = compound: CC1=CC=C(C=C1)SC2=C3C=C(SC3=CN=C2)C(=O)N
Outline: as §1

UniProt Q6ZWT7, sequence (Q6ZWT7 whole entry, looked up): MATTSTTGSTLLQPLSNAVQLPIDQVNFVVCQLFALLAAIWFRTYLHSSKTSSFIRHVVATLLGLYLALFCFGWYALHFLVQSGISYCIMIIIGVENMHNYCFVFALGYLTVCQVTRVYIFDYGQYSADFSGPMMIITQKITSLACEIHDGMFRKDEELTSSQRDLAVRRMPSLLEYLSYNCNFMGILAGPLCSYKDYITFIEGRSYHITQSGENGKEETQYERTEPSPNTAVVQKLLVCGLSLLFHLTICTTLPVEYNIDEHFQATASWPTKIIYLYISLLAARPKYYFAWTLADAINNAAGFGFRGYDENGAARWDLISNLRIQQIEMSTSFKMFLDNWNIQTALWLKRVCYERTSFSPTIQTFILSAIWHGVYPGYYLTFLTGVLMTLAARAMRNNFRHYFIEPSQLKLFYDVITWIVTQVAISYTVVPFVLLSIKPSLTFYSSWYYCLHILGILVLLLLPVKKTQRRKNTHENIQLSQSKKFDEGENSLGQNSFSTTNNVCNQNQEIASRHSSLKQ
UniProt Q96II8, sequence (Q96II8 whole entry, looked up): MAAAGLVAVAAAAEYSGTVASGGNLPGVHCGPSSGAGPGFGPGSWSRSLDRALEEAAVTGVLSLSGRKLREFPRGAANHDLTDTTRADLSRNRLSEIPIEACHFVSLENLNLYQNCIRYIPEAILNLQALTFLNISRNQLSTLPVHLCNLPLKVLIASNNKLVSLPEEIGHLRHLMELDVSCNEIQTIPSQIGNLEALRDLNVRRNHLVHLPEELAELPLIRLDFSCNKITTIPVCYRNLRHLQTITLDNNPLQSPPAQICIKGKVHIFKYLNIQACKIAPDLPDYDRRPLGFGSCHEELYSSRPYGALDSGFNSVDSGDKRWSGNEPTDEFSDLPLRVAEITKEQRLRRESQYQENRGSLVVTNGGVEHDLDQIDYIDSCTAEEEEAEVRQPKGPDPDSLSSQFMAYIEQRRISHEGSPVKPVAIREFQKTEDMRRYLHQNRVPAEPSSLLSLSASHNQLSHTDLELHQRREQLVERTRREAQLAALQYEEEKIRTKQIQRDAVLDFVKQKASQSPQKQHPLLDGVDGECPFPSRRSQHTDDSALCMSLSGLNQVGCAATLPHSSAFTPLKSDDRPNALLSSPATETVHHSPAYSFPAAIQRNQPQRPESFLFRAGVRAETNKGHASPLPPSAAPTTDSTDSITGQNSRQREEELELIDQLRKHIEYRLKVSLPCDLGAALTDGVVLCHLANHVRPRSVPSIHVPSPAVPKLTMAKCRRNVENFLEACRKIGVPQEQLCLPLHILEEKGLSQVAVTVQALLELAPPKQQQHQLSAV
UniProt Q13163, sequence (Q13163 whole entry, looked up): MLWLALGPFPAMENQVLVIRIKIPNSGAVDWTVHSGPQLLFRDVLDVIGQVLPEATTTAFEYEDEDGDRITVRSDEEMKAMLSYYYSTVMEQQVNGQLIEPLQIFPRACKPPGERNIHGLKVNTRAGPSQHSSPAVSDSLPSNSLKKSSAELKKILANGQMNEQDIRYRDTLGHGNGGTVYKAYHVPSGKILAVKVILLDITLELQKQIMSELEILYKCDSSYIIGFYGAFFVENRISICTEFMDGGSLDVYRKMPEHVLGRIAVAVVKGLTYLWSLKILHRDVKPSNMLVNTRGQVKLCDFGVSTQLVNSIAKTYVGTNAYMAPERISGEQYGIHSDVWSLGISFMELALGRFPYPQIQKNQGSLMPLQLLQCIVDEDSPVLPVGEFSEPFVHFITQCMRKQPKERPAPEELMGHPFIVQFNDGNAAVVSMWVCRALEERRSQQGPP
UniProt O15021, sequence (O15021 whole entry, looked up): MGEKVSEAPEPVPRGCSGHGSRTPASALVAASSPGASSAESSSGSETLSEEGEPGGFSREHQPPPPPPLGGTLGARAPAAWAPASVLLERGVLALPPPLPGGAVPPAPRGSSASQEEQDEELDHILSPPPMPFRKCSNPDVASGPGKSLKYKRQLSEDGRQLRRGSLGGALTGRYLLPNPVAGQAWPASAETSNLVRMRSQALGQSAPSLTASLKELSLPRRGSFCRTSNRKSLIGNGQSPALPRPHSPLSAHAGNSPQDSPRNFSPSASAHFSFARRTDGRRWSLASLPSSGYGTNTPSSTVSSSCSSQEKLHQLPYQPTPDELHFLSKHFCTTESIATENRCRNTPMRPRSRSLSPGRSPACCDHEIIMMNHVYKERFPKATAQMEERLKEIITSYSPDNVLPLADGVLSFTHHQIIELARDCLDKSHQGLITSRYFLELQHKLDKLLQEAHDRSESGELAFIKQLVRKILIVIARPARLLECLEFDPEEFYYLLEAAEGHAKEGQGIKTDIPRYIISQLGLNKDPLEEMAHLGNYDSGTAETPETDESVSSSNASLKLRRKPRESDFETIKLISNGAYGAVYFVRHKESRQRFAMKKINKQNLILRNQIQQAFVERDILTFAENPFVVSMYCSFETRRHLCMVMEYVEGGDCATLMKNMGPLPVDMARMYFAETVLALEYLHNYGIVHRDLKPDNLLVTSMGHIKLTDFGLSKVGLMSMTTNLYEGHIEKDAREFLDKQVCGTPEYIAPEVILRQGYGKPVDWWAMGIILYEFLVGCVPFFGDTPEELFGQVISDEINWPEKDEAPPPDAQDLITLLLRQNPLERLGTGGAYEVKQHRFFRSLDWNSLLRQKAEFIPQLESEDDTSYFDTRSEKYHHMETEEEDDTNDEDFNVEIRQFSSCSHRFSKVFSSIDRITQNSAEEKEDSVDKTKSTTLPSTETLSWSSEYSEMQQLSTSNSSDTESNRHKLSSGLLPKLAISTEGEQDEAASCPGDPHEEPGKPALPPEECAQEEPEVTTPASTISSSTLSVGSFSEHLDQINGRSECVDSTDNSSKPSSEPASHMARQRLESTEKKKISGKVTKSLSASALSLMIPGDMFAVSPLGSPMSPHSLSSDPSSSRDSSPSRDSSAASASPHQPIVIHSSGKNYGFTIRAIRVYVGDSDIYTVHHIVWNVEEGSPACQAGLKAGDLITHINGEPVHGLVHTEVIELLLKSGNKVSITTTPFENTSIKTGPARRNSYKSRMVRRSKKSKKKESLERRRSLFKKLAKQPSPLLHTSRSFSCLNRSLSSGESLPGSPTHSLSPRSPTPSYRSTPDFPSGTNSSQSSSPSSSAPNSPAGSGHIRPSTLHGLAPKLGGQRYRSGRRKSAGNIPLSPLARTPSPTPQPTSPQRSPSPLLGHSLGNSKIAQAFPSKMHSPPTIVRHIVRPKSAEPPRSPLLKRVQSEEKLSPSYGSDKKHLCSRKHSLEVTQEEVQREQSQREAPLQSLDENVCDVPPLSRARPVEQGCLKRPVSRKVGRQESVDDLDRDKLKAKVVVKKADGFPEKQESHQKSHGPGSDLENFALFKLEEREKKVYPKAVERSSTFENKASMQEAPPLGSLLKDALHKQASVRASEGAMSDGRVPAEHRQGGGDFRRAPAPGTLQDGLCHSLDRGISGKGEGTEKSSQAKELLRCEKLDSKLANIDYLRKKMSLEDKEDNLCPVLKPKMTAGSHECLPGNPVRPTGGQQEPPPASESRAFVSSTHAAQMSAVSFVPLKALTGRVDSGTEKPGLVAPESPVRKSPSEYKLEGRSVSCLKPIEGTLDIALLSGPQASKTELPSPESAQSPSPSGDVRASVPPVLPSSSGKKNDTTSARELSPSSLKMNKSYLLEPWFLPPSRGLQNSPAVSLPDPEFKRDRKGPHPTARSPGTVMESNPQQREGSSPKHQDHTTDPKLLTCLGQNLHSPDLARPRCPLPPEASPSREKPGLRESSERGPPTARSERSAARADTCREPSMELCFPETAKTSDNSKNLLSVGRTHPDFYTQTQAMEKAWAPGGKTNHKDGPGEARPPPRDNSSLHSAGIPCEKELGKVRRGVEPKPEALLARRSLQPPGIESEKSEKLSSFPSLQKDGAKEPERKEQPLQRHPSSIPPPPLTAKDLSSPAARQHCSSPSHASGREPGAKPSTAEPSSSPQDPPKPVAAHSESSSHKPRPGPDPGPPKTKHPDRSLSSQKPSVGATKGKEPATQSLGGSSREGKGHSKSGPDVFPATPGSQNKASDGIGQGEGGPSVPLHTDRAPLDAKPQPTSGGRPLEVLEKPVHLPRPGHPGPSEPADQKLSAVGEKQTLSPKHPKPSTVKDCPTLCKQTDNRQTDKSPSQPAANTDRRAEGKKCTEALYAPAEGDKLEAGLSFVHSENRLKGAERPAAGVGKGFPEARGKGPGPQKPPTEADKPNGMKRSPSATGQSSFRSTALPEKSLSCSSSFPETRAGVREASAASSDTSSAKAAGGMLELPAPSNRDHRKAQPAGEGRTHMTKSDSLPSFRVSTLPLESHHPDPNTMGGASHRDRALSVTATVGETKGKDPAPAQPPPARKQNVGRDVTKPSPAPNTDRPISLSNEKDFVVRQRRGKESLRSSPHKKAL
UniProt Q16539, sequence (Q16539 whole entry, looked up): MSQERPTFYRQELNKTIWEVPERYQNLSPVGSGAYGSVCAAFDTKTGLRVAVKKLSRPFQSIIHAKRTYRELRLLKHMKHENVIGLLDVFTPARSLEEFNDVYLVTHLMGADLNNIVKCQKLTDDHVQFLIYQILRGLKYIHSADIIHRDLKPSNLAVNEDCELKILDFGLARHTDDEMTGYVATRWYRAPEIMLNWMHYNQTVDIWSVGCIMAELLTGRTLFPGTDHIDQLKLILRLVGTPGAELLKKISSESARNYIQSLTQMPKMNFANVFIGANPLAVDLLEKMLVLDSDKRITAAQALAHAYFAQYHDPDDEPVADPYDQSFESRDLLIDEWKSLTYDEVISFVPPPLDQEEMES
UniProt Q9HD34, sequence (Q9HD34 whole entry, looked up): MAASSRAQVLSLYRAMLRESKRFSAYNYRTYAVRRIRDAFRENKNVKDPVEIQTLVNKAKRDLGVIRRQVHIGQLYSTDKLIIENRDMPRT

Row | Target | log2 fold change (erlotinib) | log2 fold change [1] | log2 fold change [2] | log2 fold change [3] | log2 fold change [4] | log2 fold change [5] | log2 fold change [6] | log2 fold change [7] | log2 fold change [8] | log2 fold change (IRAK-1-4 Inhibitor I) | log2 fold change (ibrutinib) | log2 fold change [9] | log2 fold change (ralimetinib) | log2 fold change [10] | log2 fold change [11] | log2 fold change [12] | log2 fold change [13] | log2 fold change [14] | log2 fold change [15] | log2 fold change [16]
1 | MAST4 (UniProt O15021) | -0.019 | -0.026 | -0.031 | 0.027 | -0.044 | 0.01 | 0.384 (active) | 0.149 | -0.011 | -0.008 | 0.019 | 0.423 (active) | 0.04 | 0.061 | -0.032 | -0.075 | 0.032 | -0.173 | -0.023 | 0.049
2 | MAP2K5 (UniProt Q13163) | 0.16 | 0.153 | -0.024 | 0.142 | -0.097 | -0.015 | 0.06 | -0.007 | -0.024 | 0.144 | 0.007 | -0.013 | 0.103 | -0.075 | -0.078 | -0.037 | -0.208 | 0.235 | 0.052 | -0.211
3 | KSR1 (UniProt Q8IVT5) | 0.011 | -0.099 | -0.038 | 0.058 | 0.022 | 0.059 | -0.078 | 0.015 | -0.037 | -0.008 | 0.021 | -0.103 | 0.054 | 0.021 | -0.025 | -0.011 | -0.032 | 0.007 | 0.019 | -0.074
4 | MAPKAPK5 (UniProt Q8IW41) | -0.058 | -0.045 | 0.016 | 0.12 | 0.007 | -0.024 | 0.276 (active) | 0.035 | 0.031 | -0.049 | -0.001 | -0.008 | -0.024 | -0.012 | 0 | -0.057 | -0.01 | 0.034 | 0.048 | -0.066
5 | MBOAT2 (UniProt Q6ZWT7) | -0.003 | 0.014 | -0.111 | -0.022 | -0.036 | -0.007 | -0.076 | -0.148 | -0.011 | -0.065 | -0.092 | -0.039 | 0.137 | 0.047 | -0.047 | 0.034 | 0.031 | 0.008 | -0.117 | 0.096
6 | KNOP1 (UniProt Q1ED39) | -0.018 | -0.011 | -0.006 | -0.176 | 0.019 | 0.008 | 0.109 | -0.128 | 0.118 | 0.123 | -0.079 | -0.096 | -0.096 | -0.133 | -0.031 | 0.052 | -0.114 | 0.155 | -0.033 | -0.118
7 | MAPK14 isoform 2 (UniProt Q16539) | -0.004 | 0.011 | -0.049 | 0.016 | 0.017 | 0.633 | -0.045 | -0.02 | 0.059 | -0.015 | 0.03 | 0.249 | 0.97 (active) | -0.047 | -0.003 | 0.02 | -0.027 | 0.973 (active) | 0.419 | 0.011
8 | LDAH isoform 2 (UniProt Q9H6V9) | -0.017 | -0.015 | -0.057 | -0.023 | 0.005 | -0.01 | -0.021 | -0.032 | 0 | 0.029 | 0.015 | 0.021 | 0.029 | 0.097 | -0.018 | 0.006 | 0.029 | 0.007 | 0 | 0.014
9 | KPNA2 (UniProt P52292) | 0.009 | 0.03 | -0.026 | 0.005 | 0.002 | -0.003 | -0.053 | -0.017 | 0.013 | -0.02 | -0.044 | -0.011 | -0.001 | -0.023 | 0.009 | -0.01 | -0.027 | -0.032 | 0.051 | 0.041
10 | LTN1 isoform 3 (UniProt O94822) | 0.028 | 0.021 | -0.065 | -0.005 | 0.003 | -0.022 | -0.045 | -0.019 | 0.023 | 0.006 | -0.036 | 0.018 | 0.016 | -0.066 | 0.079 | 0.001 | -0.009 | -0.018 | 0.075 | 0.019
11 | LYRM4 (UniProt Q9HD34) | -0.009 | 0.016 | 0.02 | -0.117 | -0.017 | -0.011 | -0.002 | -0.02 | 0.06 | 0.005 | 0.015 | 0.034 | -0.036 | -0.042 | 0.017 | 0.017 | -0.027 | 0.109 | -0.034 | -0.009
12 | MAP2K1 (UniProt Q02750) | 0.016 | 0.04 | -0.026 | -0.02 | -0.012 | -0.006 | 0.188 | 0.105 | 0.077 | 0.011 | 0.204 | 0.519 (active) | -0.021 | 0.075 | 0 | -0.024 | -0.04 | 0.007 | -0.012 | -0.004
13 | LPCAT1 (UniProt Q8NF37) | 0.056 | -0.052 | -0.057 | 0.054 | 0.062 | -0.09 | -0.014 | -0.007 | -0.025 | 0.04 | 0.175 | -0.021 | 0 | -0.142 | -0.036 | 0.066 | -0.011 | 0.003 | -0.016 | -0.019
14 | LRCH3 (UniProt Q96II8) | 0.043 | 0.047 | 0.021 | -0.013 | 0.001 | 0 | -0.053 | -0.102 | -0.014 | 0.028 | -0.052 | -0.016 | -0.004 | -0.017 | 0.015 | -0.015 | -0.025 | 0.047 | 0.07 | 0.034
15 | LIMS1 isoform 3 (UniProt P48059) | -0.004 | -0.034 | 0.014 | 0.009 | -0.008 | 0.004 | 0.094 | 0.003 | -0.017 | -0.024 | 0.003 | 0.033 | 0.003 | 0.023 | -0.036 | -0.012 | -0.01 | 0.052 | -0.023 | -0.006
16 | KLHL36 (UniProt Q8N4N3) | -0.047 | -0.001 | 0.06 | -0.112 | -0.313 (active) | -0.041 | 0.013 | -0.009 | 0.084 | 0.011 | 0.002 | -0.047 | 0.092 | -0.028 | 0.053 | -0.008 | -0.085 | -0.005 | -0.098 | -0.003
